# Reference: PubChem BioAssay (NCATS)
# Results filed as inconclusive are left out. The source made the active and inactive calls. Calls come from the whole dose curve; as a rule, active = well fitted inhibition curve with a large enough effect; inconclusive = small, poorly fitted or top-dose-only effect; inactive = no such curve, though single readings can be large or run the other way.
# Experiment: BET inhibitor-based combinations targeting novel dependencies in MECOM-rearranged (r) AML: MV-4-11 cell line (AID 2202233); note: nearly all actives have a fitted effect of over 45% in size;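 for viability, % of control: plate controls were DMSO for no effect and blank wells for full effect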
# Settings: MV-4-11 AML viability, CellTiter-Glo luminescence, 48 h; series mostly up to 46 µM; viability, % of control: at the top concentration
# In short: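 Luminescent ATP readout (CellTiter-Glo, 15 min at room temperature) after 48 hr drug exposure gave viability. Dose-response curves, normalized to DMSO and empty-well controls, were summarized as area under the curve and its mean-centred Z-score.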
# Potency is the fitted concentration of half-maximal effect.
SMILES,Potency,"viability, % of control"
CCOC(=O)c1ccc(C#Cc2ccc3c(c2)C(C)(C)CCS3)nc1,0.662 µM (active),–
O=C1OC2(CCC(C(=O)Nc3ccn(-c4ccccc4F)n3)CC2)c2cnccc21 (stereo not given),3.32 µM (active),–
O=C(NCc1ccccc1)[C@H](Cc1ccccc1)NC(=O)[C@H]1O[C@@H]1C(=O)NCCc1ccc(O)cc1,23.5 µM (active),–
CCc1cc(/C(C)=N/OCc2ccc(C3CCCCC3)c(C(F)(F)F)c2)ccc1CN1CC(C(=O)O)C1,8.33 µM (active),–
O=C1S/C(=C\c2ccc(OCc3cccc(B(O)O)c3)cc2)C(=O)N1Cc1ccc(F)cc1,18.6 µM (active),–
COc1ccc(/C=C\c2cc(OC)c(OC)c(OC)c2)cc1O,0.0132 µM (active),–
O=C(c1ccc(Nc2nc(C3CC3)cn3c(-c4cn[nH]c4)cnc23)c(F)c1)N1CCOCC1,1.18 µM (active),–
COc1ccc2c(c1)CC[C@@H]1[C@@H]2CC[C@]2(C)[C@@H](NCCCCCCN3C(=O)C=CC3=O)CC[C@@H]12,–,124% (inactive)
COc1cc(=C2C=c3ccccc3=N2)[nH]/c1=C/c1[nH]c(C)cc1C,2.35 µM (active),–
CN(C)Cc1cccc(N=C(c2ccccc2)c2c(O)[nH]c3cc(C(N)=O)ccc23)c1,0.662 µM (active),–
NC(CO)(CO)CCc1ccc(Sc2cccc(OCc3ccccc3)c2)cc1Cl,10.5 µM (active),–
CC[C@@]1(O)C(=O)OCc2c1cc1n(c2=O)Cc2c-1nc1cc(F)c(C)c3c1c2[C@@H](N)CC3,0.0042 µM (active),–
CN[C@@H](C)C(=O)N[C@H](C(=O)N1CCC[C@H]1c1nc(C(=O)c2ccc(F)cc2)cs1)C1CCCCC1,16.6 µM (active),–
CC#Cc1cncc(-c2ccc3c(c2)[C@@]2(N=C(C)C(N)=N2)C2(CCC(OC)CC2)C3)c1 (stereo not given in full),18.6 µM (active),–
Cc1cc(/C=c2/sc3nc4ccccc4n3c2=O)c(C)n1-c1ccccc1,20.9 µM (active),–
COc1cc(OC)cc(N2CCN(C(=O)Nc3nc4cc(F)ccc4nc3OC)CC2)c1,0.934 µM (active),–
CN(C)C/C=C/C(=O)Nc1cc2c(Nc3ccc(F)c(Cl)c3)ncnc2cc1O[C@H]1CCOC1,1.18 µM (active),–
CN1C/C=C/CCOc2cccc(c2)-c2ccnc(n2)Nc2cccc(c2)C1,0.417 µM (active),–
Fc1ccc(-c2csc3ncnc(NCc4ccc5c(c4)OCO5)c23)cc1,20.9 µM (active),–
CCN(C(=O)c1ccccc1OC)c1cc2c(cc1N1CCNC[C@H]1C)n(C)c(=O)n2C,–,113% (inactive)

SMILES,Potency,"viability, % of control"
C=C1[C@H](OC(=O)/C=C(\C)CC)C[C@@H](C(C)C)[C@@H]2[C@H]([C@@H](C)OC(C)=O)C(=O)C[C@@H]12,18.6 µM (active),–
CCn1c(=O)c(-c2ccc(-c3cncc(C)n3)cc2Cl)cc2cnc(NCCC3CCN(C)CC3)nc21,1.18 µM (active),–
COC(=O)[C@H](CCCN=C(N)N)NS(=O)(=O)c1ccc(C)cc1,–,115% (inactive)
O=C(Nc1ccccc1)Nc1ccc(-c2ccc(C(=O)[C@@H]3CCC[C@H]3C(=O)O)cc2)cc1,–,96.7% (inactive)
O=c1sn(-c2cccc3ccccc23)c(=O)n1Cc1ccccc1,11.8 µM (active),–
C[C@@H](Oc1ccc2[nH]nc(/C=C/c3cnn(CCO)c3)c2c1)c1c(Cl)cncc1Cl,0.296 µM (active),–
CC(C)NC(=O)C1CCC(n2c(NC(=O)c3ccc(F)cc3)nc3ccc(CN4CCC(C(C)(C)O)CC4)cc32)CC1 (stereo not given),1.82 µM (active),–
CC[C@H](CO)Nc1nc(NCc2ccccc2)c2ncn(C(C)C)c2n1,20.9 µM (active),–
C/C=C/C/C=C/CCC(=O)[C@H]1O[C@H]1C(N)=O,20.9 µM (active),–
C=CCc1cccc(/C=N/NC(=O)CN2CCN(Cc3ccccc3)CC2)c1O,16.6 µM (active),–
CCOc1cc(/C=C2/C(=O)N(c3ccccc3)N=C2C)cc(Cl)c1OCC(=O)OC,20.9 µM (active),–
CCS(=O)(=O)Nc1ccc(Oc2ccc(F)cc2F)c(-c2cn(C)c(=O)c3[nH]ccc23)c1,0.0083 µM (active),–
N#Cc1ccc(N(Cc2ccc(Br)cc2)n2cnnc2)cc1,20.9 µM (active),–
O=C([O-])C[O-].[Pt+2],–,131% (inactive)
CSC[C@H]1CN(Cc2c[nH]c3c(N)ncnc23)C[C@@H]1O,–,82.2% (inactive)
COc1nc(OCc2cccc(-c3ccccc3)c2C)ccc1CNCCNC(C)=O,16.6 µM (active),–
CN(C)CC[C@H](CSc1ccccc1)Nc1ccc(S(=O)(=O)NC(=O)c2ccc(N3CCN(Cc4ccccc4-c4ccc(Cl)cc4)CC3)cc2)cc1[N+](=O)[O-],0.263 µM (active),–
C=CC(=O)N[C@H]1CCOC[C@H]1Nc1ncc2cc(-c3c(Cl)c(OC)cc(OC)c3Cl)ccc2n1,18.6 µM (active),–
COc1ccc(S(=O)(=O)Nc2cc(-c3csc(C#N)c3)ccc2C)cc1,0.235 µM (active),–
COc1cc(C)c(/C=C/C(C)=C/C=C/C(C)=C/C(=O)O)c(C)c1C,5.9 µM (active),–
